Experimental data as given in PubChem BioAssay.
Activity calls are given as the source filed them. Unless noted, the rule behind the calls is not given here.

What was measured:
[1] = test system: Wnt5a (protein binding on small-molecule microarray); assay: Wnt5a binders on small-molecule microarray, primary screen, biophysical, 635/667 nm fluorescence (AID 1142); conditions: 635 nm fluorescence, higher = more signal;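 note: fluorescence read at 667 nm with signal to noise per printed feature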
[2] = cell viability in Huh7 cells, primary screen, cytotoxicity control for HCV replication inhibitor project, CellTiter-Glo luminescence, basal, 48 h (AID 1143); conditions: Huh7 HCV replicon, higher = more signal, called active from +8 up or from −8 down;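 note: Huh7 hepatoma cells carrying a hepatitis C replication reporter with no stimulus; test concentration not given here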
[3] = P. aeruginosa biofilm formation inhibitors, primary screen, PAO1 strain, BacTiter-Glo luminescence, LB-PBS (AID 1144); conditions: 12 h, higher = more signal
[4] = CREB reporter modulators without forskolin, primary screen, cell-based, PC12, CRE-LacZ reporter, unstimulated (AID 1145); conditions: no forskolin, luminescence, 4.5 h, higher = more signal, called active from +8 up or from −8 down
[5] = CREB reporter modulators under forskolin, primary screen, cell-based, PC12, CRE-LacZ reporter, forskolin-stimulated (AID 1146); conditions: luminescence, 4.5 h, higher = more signal, called active from +8 up or from −8 down;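 note: PC12 cells with 6xCRE LacZ reporter stimulated by forskolin 10 µM; beta-galactosidase reporter signal reflecting CREB driven transcription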
[6] = molecular target: Streptavidin (Streptomyces avidinii) (UniProt P22629); assay: streptavidin binders on small-molecule microarray, primary screen, artefact control for SMM compound annotation, biophysical, 635/667 nm fluorescence (AID 1147); conditions: streptavidin binding, higher = more signal;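 note: signal reflects streptavidin binding to arrayed compounds as a control protein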
Streptavidin (Streptomyces avidinii), sequence (P22629 whole entry, looked up): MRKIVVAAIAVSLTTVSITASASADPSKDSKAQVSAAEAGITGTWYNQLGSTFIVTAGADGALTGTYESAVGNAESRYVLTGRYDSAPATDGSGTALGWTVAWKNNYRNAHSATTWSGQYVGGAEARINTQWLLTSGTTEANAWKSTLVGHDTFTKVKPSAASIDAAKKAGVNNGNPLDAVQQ

[7] = small-molecule binders of probe aInhba, primary screen, biochemical, small-molecule microarray, 635/667 nm fluorescence (AID 1148); conditions: higher = more signal;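 note: score merges 667nm spot fluorescence with signal-to-noise for antibody binding to printed compounds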
[8] = molecular target: Torsin-1A (Homo sapiens) (UniProt O14656); assay: torsin A binders from cell lysate, primary screen, small-molecule microarray, wild-type, 635/667 nm (AID 1149); conditions: COS7 hTOR1A-WT lysate, 635 nm fluorescence, higher = more signal
Torsin-1A (Homo sapiens), sequence (O14656 whole entry, looked up): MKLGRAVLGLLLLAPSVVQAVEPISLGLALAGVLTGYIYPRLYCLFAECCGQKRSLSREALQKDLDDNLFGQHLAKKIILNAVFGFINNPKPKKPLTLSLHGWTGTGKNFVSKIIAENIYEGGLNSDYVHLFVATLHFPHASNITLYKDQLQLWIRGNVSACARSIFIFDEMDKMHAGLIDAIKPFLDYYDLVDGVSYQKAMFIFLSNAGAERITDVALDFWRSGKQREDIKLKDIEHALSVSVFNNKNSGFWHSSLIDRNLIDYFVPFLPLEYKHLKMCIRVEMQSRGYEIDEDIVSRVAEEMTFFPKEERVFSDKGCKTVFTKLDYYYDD

[9] = molecular target: Torsin-1A (Homo sapiens) (UniProt O14656); assay: small-molecule binders of mutant TOR1A in lysate, primary screen, cell lysate, small-molecule microarray, COS7 lysate, 635/667 nm fluorescence (AID 1150); conditions: COS7 hTOR1A mutant lysate, 635 nm fluorescence, higher = more signal;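 note: score pools 667 nm emission and signal to noise measuring lysate protein binding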
[10] = test system: Sonic hedgehog protein (Shh); assay: small-molecule binders of Shh protein, primary screen, biochemical, small-molecule microarray, 635/667 nm fluorescence (AID 1151); conditions: small-molecule microarray binding, 635 nm fluorescence; higher = more signal;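 note: Shh protein binding to compounds spotted on small-molecule microarray slides; score combines spot fluorescence intensity with signal-to-noise across triplicate slides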

In the case of `COC(=O)CC=C[C@@H](C)[C@@H](C=NO[C@@H](C)c1cn([C@H](CO)Cc2ccccc2)nn1)NS(=O)(=O)c1ccc(C)cc1`, the composite z-score [1] is reported as 0.062, the z-score [2] is reported as -0.35 (inactive) and the z-score [3] is reported as 0.606 (inactive). The z-score [4] was 3.99 (inactive), the z-score [5] was -0.0697 (inactive) and the composite z-score [6] was 0.0525. It also gave a composite z-score [7] of 0.0928, a composite z-score [8] of 0.945 and a composite z-score [9] of 0.997. The composite z-score [10] was 0.685.

With `COC(=O)CC=C[C@@H](C)[C@@H](C=NO[C@H](C)c1cn([C@@H]2COC[C@H]2O)nn1)NS(=O)(=O)c1ccc(C)cc1` the composite z-score [1] was -0.0155, the z-score [2] was 0.23 (inactive) and the z-score [3] was -0.668 (inactive). The z-score [4] was 1.08 (inactive), the z-score [5] was -0.112 (inactive) and the composite z-score [6] was -0.262. For the same compound, the composite z-score [7] was 0.0173, the composite z-score [8] was 0.68 and the composite z-score [9] was 0.429. The composite z-score [10] was 0.691.

In the case of `CO[C@@H]1COC(=O)[C@H](CCSC)NC(=O)CC=C[C@@H](C)COC(=O)CCC[C@H]1C`, the composite z-score [1] is reported as -0.277, the z-score [2] is reported as -2.75 (inactive) and the z-score [3] is reported as -0.88 (inactive). For the same compound, the z-score [4] was 0.341 (inactive), the z-score [5] was 0.85 (inactive) and the composite z-score [6] was -1.47. The composite z-score [7] was -0.255, the composite z-score [8] was 4.03 and the composite z-score [9] was 4.08. The composite z-score [10] was 2.27.

With `CCOC(=O)[C@H](CC(C)C)NC(=O)CCC1CC(OC(=O)NCc2cccc3ccccc23)CC2(CCCC(COC(=O)NCCCN3CCCC3=O)O2)O1` (stereo not given in full) the composite z-score [1] was -0.144, the z-score [2] was -0.961 (inactive) and the z-score [3] was -0.908 (inactive). For the same compound, the z-score [4] was -0.437 (inactive), the z-score [5] was 0.501 (inactive) and the composite z-score [6] was 0.286. The composite z-score [7] was -0.128, the composite z-score [8] was 0.316 and the composite z-score [9] was 0.299. For the same compound, the composite z-score [10] was 0.956.

In the case of `O=C(NN=C1C[C@@H](O)[C@@H](O)[C@@H]2[C@@H]3C(=O)N(C4CCCCC4)C(=O)[C@@H]3CC[C@H]12)OCc1ccccc1`, the composite z-score [1] is reported as 0.476, the z-score [2] is reported as 0.0552 (inactive) and the z-score [3] is reported as -0.19 (inactive). The z-score [4] was 0.338 (inactive), the z-score [5] was -0.0351 (inactive) and the composite z-score [6] was 0.0049. The composite z-score [7] was -0.082, the composite z-score [8] was 0.118 and the composite z-score [9] was 0.416. The composite z-score [10] was -0.554.

With `CCCNC(=O)OC[C@H]1O[C@H](CCON=C(C)CCN2CCc3nc(CC)c(CC)cc3C2)C=C[C@@H]1Oc1ccc(OC)cc1` the composite z-score [1] was -0.0552, the z-score [2] was -2.1 (inactive) and the z-score [3] was -0.546 (inactive). For the same compound, the z-score [4] was 10.3 (active), the z-score [5] was 0.82 (inactive) and the composite z-score [6] was 0.333. It also gave a composite z-score [7] of -0.0405, a composite z-score [8] of 0.686 and a composite z-score [9] of 0.481. For the same compound, the composite z-score [10] was 0.391.

With `CCOC(=O)[C@H](CC(C)C)NC(=O)CCC1CC(OC(=O)NCc2cccc3ccccc23)CC2(CCCC(COC(=O)NCCOC)O2)O1` (stereo not given in full) the composite z-score [1] was 0.238, the z-score [2] was -1.3 (inactive) and the z-score [3] was -0.656 (inactive). The z-score [4] was -0.526 (inactive), the z-score [5] was 0.389 (inactive) and the composite z-score [6] was 0.0772. It also gave a composite z-score [7] of 0.119, a composite z-score [8] of -0.114 and a composite z-score [9] of 0.753. The composite z-score [10] was 1.03.

In the case of `CCOC(=O)[C@H](CC(C)C)NC(=O)CCC1CC(OC(=O)NCc2cccc3ccccc23)CC2(CCCC(COC(=O)NCC3CCCCC3)O2)O1` (stereo not given in full), the composite z-score [1] is reported as -0.0639, the z-score [2] is reported as -4.12 (inactive) and the z-score [3] is reported as -0.306 (inactive). The z-score [4] was 0.0178 (inactive), the z-score [5] was 1.6 (inactive) and the composite z-score [6] was 0.405. For the same compound, the composite z-score [7] was -0.0962, the composite z-score [8] was -0.192 and the composite z-score [9] was 0.528. For the same compound, the composite z-score [10] was 1.06.

In the case of `COc1cccc([C@H]2Oc3ccc(OC)cc3C(=NO[C@@H](C)c3cn([C@H](CO)Cc4ccccc4)nn3)[C@@H]2O)c1`, the composite z-score [1] is reported as -0.353, the z-score [2] is reported as -0.404 (inactive) and the z-score [3] is reported as 0.0128 (inactive). The z-score [4] was 6.77 (inactive), the z-score [5] was 0.661 (inactive) and the composite z-score [6] was 0.326. It also gave a composite z-score [7] of -0.0986, a composite z-score [8] of -0.44 and a composite z-score [9] of -0.137. It also gave a composite z-score [10] of -0.243.

In the case of `COc1ccc(O[C@H]2C=C[C@@H](c3ccccc3)O[C@@H]2CON=C(C)CCN2CCc3nc(-c4ccccc4)c(-c4ccccc4)cc3C2)cc1`, the composite z-score [1] is reported as -0.193, the z-score [2] is reported as -0.203 (inactive) and the z-score [3] is reported as -0.18 (inactive). The z-score [4] was 1.62 (inactive), the z-score [5] was 0.703 (inactive) and the composite z-score [6] was 0.852. It also gave a composite z-score [7] of -0.0719, a composite z-score [8] of -0.449 and a composite z-score [9] of -0.199. It also gave a composite z-score [10] of 0.194.

With `CC(CCN1CCCCc2nc(C)c(C)cc21)=NOC[C@@H](O)COCc1ccco1` the composite z-score [1] was 0.59, the z-score [2] was 0.159 (inactive) and the z-score [3] was 0.676 (inactive). The z-score [4] was 0.662 (inactive), the z-score [5] was 0.758 (inactive) and the composite z-score [6] was -0.555. The composite z-score [7] was -0.15, the composite z-score [8] was 3.74 and the composite z-score [9] was 3.23. For the same compound, the composite z-score [10] was 2.31.

With `O=C1C[C@@H](O)[C@@H](O)[C@@H]2[C@@H]3C(=O)N(Cc4ccccc4)C(=O)[C@@H]3CC[C@@H]12` the composite z-score [1] was 0.19, the z-score [2] was 0.398 (inactive) and the z-score [3] was -0.593 (inactive). For the same compound, the z-score [4] was 1.06 (inactive), the z-score [5] was 0.113 (inactive) and the composite z-score [6] was 0.413. For the same compound, the composite z-score [7] was 0.0391, the composite z-score [8] was 0.498 and the composite z-score [9] was 0.35. For the same compound, the composite z-score [10] was 0.772.

In the case of `CO[C@H]1COC(=O)CC=C[C@@H](C)[C@H](OC)COC(=O)CCC[C@@H]1C`, the composite z-score [1] is reported as -0.0494, the z-score [2] is reported as -0.127 (inactive) and the z-score [3] is reported as -0.913 (inactive). The z-score [4] was -0.482 (inactive), the z-score [5] was 0.0877 (inactive) and the composite z-score [6] was 0.0616. For the same compound, the composite z-score [7] was -0.153, the composite z-score [8] was 1.89 and the composite z-score [9] was 0.33. It also gave a composite z-score [10] of 1.18.

In the case of `CC(CCN1CCCCc2nc(C)c(C)cc21)=NO[C@@H](C)c1cn([C@H](CO)Cc2ccccc2)nn1`, the composite z-score [1] is reported as -0.0648, the z-score [2] is reported as -0.831 (inactive) and the z-score [3] is reported as 0.48 (inactive). For the same compound, the z-score [4] was 1.62 (inactive), the z-score [5] was -0.0513 (inactive) and the composite z-score [6] was 0.336. The composite z-score [7] was -0.016, the composite z-score [8] was 0.803 and the composite z-score [9] was 0.728. The composite z-score [10] was 1.02.

With `COC(=O)C1=C(C)N(Cc2ccccc2)[C@]23O[C@](C(=O)OC)(C(=O)N2[C@@H]1c1ccccc1)C(C(=O)OC)=C3C(=O)OC` the composite z-score [1] was 0.256, the z-score [2] was -4.08 (inactive) and the z-score [3] was -1.25 (inactive). For the same compound, the z-score [4] was 1.92 (inactive), the z-score [5] was -1.61 (inactive) and the composite z-score [6] was 0.252. For the same compound, the composite z-score [7] was 0.095, the composite z-score [8] was 0.199 and the composite z-score [9] was 0.454. The composite z-score [10] was 0.657.

For `COC(=O)CC=C[C@@H](C)[C@@H](C=NOCC[C@@H]1C=C[C@H](OC(C)=O)[C@@H](COC(C)=O)O1)NS(=O)(=O)c1ccc(C)cc1`, the composite z-score [1] was 0.146, the z-score [2] was 0.415 (inactive) and the z-score [3] was 0.493 (inactive). For the same compound, the z-score [4] was 1.28 (inactive), the z-score [5] was 0.378 (inactive) and the composite z-score [6] was -0.376. The composite z-score [7] was -0.0523, the composite z-score [8] was 1.14 and the composite z-score [9] was 1.44. It also gave a composite z-score [10] of 0.554.

With `O=C(NN=C1C[C@@H](O)[C@@H](O)[C@@H]2[C@@H]3C(=O)N(C[C@@H]4CCCO4)C(=O)[C@@H]3CC[C@@H]12)OCc1ccccc1` the composite z-score [1] was 0.0252, the z-score [2] was -0.746 (inactive) and the z-score [3] was 0.556 (inactive). For the same compound, the z-score [4] was 0.694 (inactive), the z-score [5] was 0.13 (inactive) and the composite z-score [6] was -0.34. For the same compound, the composite z-score [7] was -0.242, the composite z-score [8] was 2.6 and the composite z-score [9] was 2.72. For the same compound, the composite z-score [10] was 0.604.
